Screening results from PubChem.
Most compounds without a hit are left out; they make up all but 27% or so of the library.
CYP2C19 inhib: blocks human cytochrome P450 2C19 | 21% of 96,000 active | inhibition, % at 5 µM | CYP2C19 Supersomes, luciferin-H EGE luminescence, 30 min | AID 778;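 active means CYP2C19 inhibition above a set limit at 5 µM in the primary screen, cut at about 50% in these data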
CYP2C9 activ: CYP2C9 (human) activation; P11712; recombinant CYP2C9, luciferin-H conversion, luminescence; active compounds read high; factor 1 = untreated enzyme, 0 = blocked; activation factor at 5 µM; 1.4% of 96,000 active; AID 1024;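 active means activation factor of 2 or more for CYP2C9 at a 5 µM dose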
CYP2C19 act: activators of human cytochrome P450 2C19; recombinant CYP2C19, luciferin-H EGE luminescence; active compounds read high; 0 = fully inhibited enzyme, 1 = untreated enzyme; activation factor at 5 µM; 96,000 tested, under 10 active;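 active means activation factor of at least 2 at 5 µM in the primary screen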
sEH act: activators of human soluble epoxide hydrolase | P34913 | purified human sEH enzymatic activity, activator screen | activation, % at 2 µM | 0.04% of 91,000 active | AID 717; in the data active means activation above about 37%
Target sequence (P34913 whole entry, looked up): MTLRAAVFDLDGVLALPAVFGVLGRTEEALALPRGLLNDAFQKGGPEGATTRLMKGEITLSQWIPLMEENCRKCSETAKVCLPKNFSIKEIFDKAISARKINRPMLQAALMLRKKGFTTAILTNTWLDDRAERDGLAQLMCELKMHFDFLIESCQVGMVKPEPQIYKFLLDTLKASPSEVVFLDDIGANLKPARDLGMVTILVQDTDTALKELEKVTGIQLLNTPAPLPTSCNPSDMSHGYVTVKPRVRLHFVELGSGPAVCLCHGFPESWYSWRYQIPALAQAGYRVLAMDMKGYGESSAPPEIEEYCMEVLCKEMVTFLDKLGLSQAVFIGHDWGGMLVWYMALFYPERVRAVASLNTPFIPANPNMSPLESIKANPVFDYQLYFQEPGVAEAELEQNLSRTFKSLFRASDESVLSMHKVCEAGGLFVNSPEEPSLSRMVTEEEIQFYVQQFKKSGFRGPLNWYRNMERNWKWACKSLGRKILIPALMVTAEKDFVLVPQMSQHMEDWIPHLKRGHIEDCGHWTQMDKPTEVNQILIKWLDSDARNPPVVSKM
CYP2C9 inh: inhibitors of human CYP2C9; 20% of 96,000 active; inhibition, % at 5 µM; AID 777; P11712; CYP2C9 Supersomes, luciferin-H conversion, luminescence;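 active means blocking of liver enzyme CYP2C9 beyond about 50% at 5 µM, limit read from the data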
sEH inhibitor: inhibitors of human soluble epoxide hydrolase; recombinant human sEH enzymatic activity assay; 0.34% of 91,000 active; P34913; inhibition, % at 2 µM; in the data active means inhibition above about 80%
Each line names hits and unclear results; the compound was inactive in the other large screens.

Brc1ccccc1-c1nnc(CSc2nncn2-c2ccccc2)o1	CYP2C19 inhib 68.2, CYP2C9 activ 2.4
Cc1ccc(S(=O)(=O)C(CCC(=O)N2CCOCC2)S(=O)(=O)c2ccc(C)cc2)cc1	none
O=C(NCc1ccc(F)cc1)c1cnc(-c2ccccn2)nc1C(F)(F)F	none
C=C(C)c1cccc(C(C)(C)NC(=O)Nc2ccc3[nH]c(=O)[nH]c3c2)c1	none
COc1ccc(C(=O)N2CCN=C2SCc2cccnc2)c(OC)c1	CYP2C19 inhib 87.5, CYP2C9 inh 62.4
Cc1ccc(C(=O)Nc2ccccc2-c2ccccc2)cc1[N+](=O)[O-]	CYP2C9 inh 50.1
CCOC(=O)c1sc(NC(=O)C(CC)Sc2nc3ccccc3[nH]2)nc1C (stereo not drawn)	none (no result: CYP2C19 inhib, CYP2C9 activ, CYP2C19 act, CYP2C9 inh)
C/C(=N\NS(=O)(=O)c1ccc(Cl)c([N+](=O)[O-])c1)c1ccc(C)o1	CYP2C19 inhib 83.1, CYP2C9 inh 88.0
CC1(C)CC(=O)c2cc(C(=O)N3CCN(CCO)CC3)c(=O)n(-c3ccc(Cl)cc3)c2C1	none
CCCC(=O)Nc1ccc(C(=O)NNC(=O)c2ccco2)cc1	none
O=C(COc1ccccc1)Nc1cccc(-c2nc3cc4ccccc4cc3[nH]2)c1	CYP2C9 inh 80
Cc1cc(Cl)ccc1NC(=S)NCc1cccs1	CYP2C19 inhib 97, CYP2C9 inh 63
O=C(CSc1nc2ccccc2c(=O)n1Cc1ccco1)c1ccccc1	CYP2C9 inh 72.2
O=C(NCc1ccc2c(c1)OCO2)c1ccc(-c2ccc(Cl)cc2)o1	CYP2C9 inh 100
O=C(c1ccc(C#CC2(O)CCCCC2)cc1)N1CCOCC1	none
N#CC1=C2SCN(Cc3ccccc3)CN2C(=O)CC1c1ccccc1F (stereo not drawn)	CYP2C9 inh 65
C=CCc1cccc2cc(C(=O)O)c(=O)oc12	none
CCOC(=O)C1CCCN(Cc2cccs2)C1 (stereo not drawn)	CYP2C19 inhib 88
Cn1c(SCC(=O)Nc2ccc3nc(SCC(=O)N4CCCC4)sc3c2)nnc1-c1ccccc1	none
Cc1ccc(O)c(NC(=O)c2cc3nc4c(c(C(F)(F)F)n3n2)CCc2ccccc2-4)c1	none
COC(=O)c1ccc(Oc2c(C)oc3c(CN4CCN(C)CC4)c(O)ccc3c2=O)cc1	none
O=C(Nc1ccccc1)OCc1cc(-c2ccccc2Cl)on1	none
CCN(C(=O)c1cccs1)c1nnc(-c2ccncc2)s1	CYP2C19 inhib 100, CYP2C9 inh 71
Cc1ccc(NC(=O)Cn2cccc2)cc1C	none
COc1ccc2cc(/C=N/NC(=O)CSCc3ccc([N+](=O)[O-])cc3)c(Cl)nc2c1	none
Cc1ccccc1CSCCNC(=O)CN(c1ccc2c(c1)OCO2)S(C)(=O)=O	CYP2C19 inhib 64, CYP2C9 inh 56
CCN(c1ccc(C)c(C)c1)S(=O)(=O)c1ccc2c(c1)CCN2C(=O)CCC(=O)O	CYP2C9 inh 52
CCS(=O)(=O)N1CCCC(c2nc(-c3cccc(OC)c3)no2)C1 (stereo not drawn)	none
CCCCCn1c(=O)[nH]c2c(c1=O)CCC2	none (no result: sEH act, sEH inhibitor)
N#CCCCCn1c(-c2cncs2)nc2ccccc21	CYP2C19 inhib 56 (no result: sEH act, sEH inhibitor)
COc1ccc(CC(=O)Nc2cc(C)on2)cc1	none
CCOC(=O)Cc1ccc(NS(=O)(=O)c2ccc(SC)cc2)cc1	CYP2C9 inh 71.0
Cc1ccc(C(=O)COC(=O)C2CC(=O)N(c3nc(-c4ccccc4)cs3)C2)cc1 (stereo not drawn)	CYP2C19 inhib 71, CYP2C9 inh 79
COC(=O)c1cccc(N2C(=O)C3CC=CCC3C2=O)c1 (stereo not drawn)	none (no result: CYP2C19 inhib, CYP2C9 activ, CYP2C19 act, CYP2C9 inh)
COc1ccc(-c2n[nH]c(C)c2-c2ccc(Cl)cc2)c(O)c1OC	none
CC(=O)OCc1c(C(F)(F)F)nn(C)c1SCc1ccc(Cl)cc1	CYP2C19 inhib 99, CYP2C9 inh 62
Cc1onc(-c2ccccc2)c1C(=O)NCc1cccs1	none
CCOC(=O)c1cnn(-c2cc(Oc3ccccc3C)ncn2)c1N	none
Cc1cc(OCC(=O)N2CCOCC2)cc2oc(=O)c3ccccc3c12	none (no result: CYP2C19 inhib, CYP2C9 activ, CYP2C19 act, CYP2C9 inh)
Cc1ccc(-c2nc(C)sc2CC(=O)NCc2ccco2)cc1	CYP2C19 inhib 56
O=C(c1ccccc1)c1ccc2nc(N3CCN(C(=O)c4ccco4)CC3)c3nncn3c2c1	CYP2C19 inhib 78.4, CYP2C9 inh 92.0
O=C(Nc1ncnc2c1ncn2C1OC(COC(=O)c2ccccc2)C(F)C1O)c1ccccc1 (stereo not drawn)	CYP2C19 inhib 80, CYP2C9 inh 86
CCC(NC(=O)NCc1ccc2c(c1)OCO2)(C(F)(F)F)C(F)(F)F	CYP2C19 inhib 86, CYP2C9 inh 52
CCOC(=O)C(CC)Sc1nc(-c2ccc(OC)cc2)nc2c1c(=O)n(C)c(=O)n2C (stereo not drawn)	none (no result: CYP2C19 inhib, CYP2C9 activ, CYP2C19 act, CYP2C9 inh)
C=CCc1cccc2cc(C(=O)OCC(=O)c3ccccc3)c(=O)oc12	CYP2C9 activ 2.9
O=C(CCc1ccc(S(=O)(=O)NCCc2ccccc2)cc1)N1CCN(Cc2ccc3c(c2)OCO3)CC1	CYP2C19 inhib 53.1
C=C(Cl)COc1ccc2c(CCCC)cc(=O)oc2c1	CYP2C19 inhib 91, CYP2C9 inh 92
COc1ccc(OC)c(NC(=O)CC2C(=O)NCCN2C(=O)Nc2cccc(Cl)c2)c1 (stereo not drawn)	CYP2C9 inh 72
O=C(CN1CCC(n2nnc3cc(C(F)(F)F)ccc32)CC1)N1CCc2ccccc21	none (no result: sEH act, sEH inhibitor)
Cn1c(N2CCN(c3ccccn3)CC2)nc2c1c(=O)n(Cc1ccc(Cl)cc1)c(=O)n2C	CYP2C19 inhib 92, CYP2C9 inh 86 (no result: sEH act, sEH inhibitor)
O=C(CSc1nc2ccccc2n1CC(=O)NCc1ccccc1)NCc1ccco1	CYP2C19 inhib 79, CYP2C9 inh 82
O=c1cc(CSc2nnc(COc3ccccc3)o2)c2ccccc2[nH]1	none
COCCCNc1ncnc2sc3c(c12)CCC(C)C3 (stereo not drawn)	none (no result: CYP2C19 inhib, CYP2C9 activ, CYP2C19 act, CYP2C9 inh)
Cn1c(=O)cc(SCC(=O)NCC2CCCO2)c2ccccc21 (stereo not drawn)	CYP2C9 activ 2.1 (no result: sEH act, sEH inhibitor)
O=C1NN(c2ccccc2)C(=O)C2C3C=CC(C4CC34)C12 (stereo not drawn)	none
COc1ccccc1CNS(=O)(=O)c1ccc2c(c1)oc(=O)n2C	CYP2C19 inhib 97.7, CYP2C9 activ 2.9
O=C(Cn1nnc(-c2ccccc2)n1)OCc1ccccc1	none
CCOC(=O)C1=C(C)Nc2nnnn2C1c1ccc(OC)c(Br)c1 (stereo not drawn)	CYP2C9 inh 66.7
Cc1cc(C)cc(NC(=O)Cn2c(=O)oc3cc(S(=O)(=O)N4CC(C)CC(C)C4)ccc32)c1 (stereo not drawn)	CYP2C9 inh 56
CN(C)CCn1c(=S)[nH]c2ccccc2c1=O	none
Cc1cccc(NC(=O)CS(=O)(=O)c2cn(C)c3ccccc23)c1	CYP2C19 inhib 55.8 (no result: sEH act, sEH inhibitor)
CCCCCCC/C(C)=N/NC(=O)CC(=O)NCCc1ccccc1	CYP2C9 inh 64.9
O=C(c1ccc(F)cc1)c1cc2ccccc2o1	none
CCOC(=O)C1CCCN(Cc2ccc(OCC)cc2)C1 (stereo not drawn)	CYP2C19 inhib 76
Cc1cc(C)c(C(=O)CC2(O)C(=O)Nc3ccccc32)cc1C (stereo not drawn)	CYP2C19 inhib 91.5
CC1CCc2c(C(=O)Oc3cccc(-n4cnnn4)c3)csc2C1 (stereo not drawn)	none
CC(C)C(O)(C#CCN1CCCC1)c1ccccc1 (stereo not drawn)	CYP2C19 inhib 50
COc1ccc(N2CCn3c2nc2c3c(=O)n(CCc3ccccc3)c(=O)n2C)cc1	none (no result: sEH act, sEH inhibitor)
COCCNC(=O)C(c1ccccc1C)N(C(=O)Cn1nnc2ccccc21)c1cccnc1 (stereo not drawn)	none (no result: CYP2C19 inhib, CYP2C9 activ, CYP2C19 act, CYP2C9 inh)
